Assay results: the supplement of paper PMC12632987
Over roughly 1,800 sequences, “median log2 fold change of GCK-ALFA target abundance (FLAG IP / Myc IP barcode read proportion)” has its median near 0.14; the lowest 2% begin near -0.84. This is one part of a sample in which the lowest values are shown more often than they occur.

T1: TRAF2, Q12933
T1 chain: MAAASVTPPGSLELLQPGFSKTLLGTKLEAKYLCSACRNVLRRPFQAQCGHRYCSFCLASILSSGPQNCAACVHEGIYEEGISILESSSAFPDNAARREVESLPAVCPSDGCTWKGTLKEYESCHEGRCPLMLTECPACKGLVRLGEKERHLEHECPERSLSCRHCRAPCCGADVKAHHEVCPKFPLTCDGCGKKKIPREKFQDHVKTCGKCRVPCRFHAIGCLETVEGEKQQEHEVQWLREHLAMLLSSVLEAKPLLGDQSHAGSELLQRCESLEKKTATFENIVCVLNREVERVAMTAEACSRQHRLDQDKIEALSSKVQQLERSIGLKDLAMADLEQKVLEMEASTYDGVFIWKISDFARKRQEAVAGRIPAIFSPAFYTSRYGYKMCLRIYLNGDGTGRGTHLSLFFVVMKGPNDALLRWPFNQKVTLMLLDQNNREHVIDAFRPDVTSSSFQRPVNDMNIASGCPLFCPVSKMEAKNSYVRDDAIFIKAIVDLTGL

B1: traf2_out_17_162_1600 (protein)
chain: SELEKFKEKIEKELEELEKERKELEKKLKEIDSLSKEELTDLLVEASEKRRKALELLEKLEENKEKLDKEFYEKYKKRAEEIAEEFQRIANEIMKKLEEK
B2: traf2_out_20_38_2010 (protein)
chain: SEEEKEKEKLEKLVEVANEAYDKYSAEFEKWKAEGKTVEEIAEEVKKRVKEKLSAAGLEEEAKILIEDIDLALSSPNAWRLLVRTLARADALVKQKELNK
B3: traf2_out_17_162_1551 (protein)
chain: SALEEELERLEEELRRLEEELERLKKELENLEKKSKEELTDLLVEASEARRRARELAERLRELEPLIGEERAGELRERAEEIAEELQRIANKIYKELEKK
B4: traf2_out_20_38_2037 (protein)
chain: SEEEEEEKKLQEVIDVANEALDKYEKKIAEWKAEGKTVEEIAEAAKEEVRRLLEEVGLEEEAEILVEDIDRALSSPDAERLIARILARAVALVKQKELNK
B5: traf2_out_11_169_882 (protein)
chain: EEKEKNRKFNDFALELNDKAKKELLAFAEELAKKLGLDVAEVKAIFEANKNSSLSALAAALIEYFRSKGHEDAAAAVLAKYEELQEKINKEGTKKLKELE
B6: traf2_out_17_178_1712 (protein)
chain: SKEEARKEISAATDEMIDLAEAAATRLLEIARKEGSLSPEELAELERARRLGSARTTLALMERAIPKSKSAEEVQAILDEFRKRYAELSKKIAEALEKYE
B7: traf2_out_20_38_2005 (protein)
chain: SEEEEEERRLKIIIEAANEELDRWEKEIEELKAEGKTVEEIAERAKEEVRRLLTAAGLEEEAEELIAEIDLVLDSPDALDAIARILARAKALVVQKELNK
B8: traf2_out_20_3_2071 (protein)
chain: KELEEEAERELERALELLKRAAELADEETAKRLEELIKRLKASRELSVDDRLVVVSEVRREVLELAEEAKAAGKEELAKELEEAAEALNRAAQLLYDILQ
B9: traf2_out_13_95_1038 (protein)
chain: SKELAEKIMEIADEMEERSLALLEAAKEELADDPEAVAVLTEAKRLAETKGISEALHLLREASAANPEHAARFDALIEELEAIRREAGRKVAKLIKEEEE
B10: traf2_out_15_48_1367 (protein)
chain: DAAAYRAAMNAAADRIIATKDEVKKEVKELAKVASPEVKKKLNEVAKLIEAGAGSQEIIAALKEAAKVASPELKAKLEELAERLRAARREASAIAAAMAK
B11: traf2_out_13_95_1077 (protein)
chain: SKETNEKIMEIADEMLDKVNEVLEELAEKVKDDPEMKAKVEEALHLATHRGINEAIHLLKKLAEENEEYKELLEEAIKKLEEIKEKAGKEVAKLLKEEEE
B12: traf2_out_13_95_1157 (protein)
chain: SAELAKKIMEIADEMLDRSLAVLDALLAKAKAAGKLEAEVAEARHLAETRSINEAIAKLRELAKAHPEFKAELDAAIAELEALRREAGRKVAELIKEEEE
B13: traf2_out_17_162_1548 (protein)
chain: GELEERLKELEEELEELERRAEELESLLPELPKLSKEELTDLLVEASEARRRARRLAEEIEKLKEEIGEERAEELRERAEEIAERLQRIANAIYKELEKK
B14: traf2_out_17_162_1490 (protein)
chain: EELEERLRELERRLEELERRLKELEEKLKNIDKLSKEELTDLLVEASEAKREARRLAEELRELRERTGREELEELIRRAEEIAERLQRIANIIYKELEKK
B15: traf2_out_17_162_1532 (protein)
chain: SELEERLRELEEELRELEKRLEELEKELENLENMSKEELSDLLVEASEARRRALELAEELRELRSEIGEERAEELIRRAEEIAERLQRIANKIYEELEKK
B16: traf2_out_18_3_1898 (protein)
chain: SEEKLKEISEKIDEIIDEVTAKAREVLDWLEKNKPEVKERIAALRADLEAGAGPFGILRELARLAKEAGEEEKAKEIEEFLKEKSKELQELVDEYLELRA
B17: traf2_out_13_95_1133 (protein)
chain: SAETAKKIMEIADKMLDEVEKILEELLKIFEKKGIGVEEIKEALYLARHQSINEAIAKLEELSKKYPEFKEELDKAIEEIKALREKAGKEVAEILKKEKE
B18: traf2_out_1_27_1000 (protein)
chain: STEEERELLRRANREIGRASPEEQVEIIKRTLREALERGIDSPEHIAVVLILMLGDEETRERAIEAAREVLREAGISEEAIERMERRVRSGWERLDRLLA
B19: traf2_out_11_169_815 (protein)
chain: EEAEKNRKINDFALELNDEAKKKLLEHAKKLAKEAGLDVEEVEKIFEENKNKSLSAVAAALIKYFRSKGKEEEAEAVLKKYEELKEEINKKVTEKIKELE
B20: traf2_out_13_95_1055 (protein)
chain: SAETAAKINEIADEALERALALLRAAQEEVADDPAASAVLAEALRLAETRGISEAIHLLREAQAADPAHAERFAALIEELEAIRREAGRRVAEVLKEEKE
B21: traf2_out_18_64_1955 (protein)
chain: SELDEEIDRLVDEMDERRRLRLALARALQARAAADPAWQPLLDYFHAHVNDIGAAGARRMLALLAAGAPPAELRAVMEEDLGEGRELQRRLAELLEKREK
B22: traf2_out_18_117_1787 (protein)
chain: MEREEIIERLKEIAEETGRAASELGKLVLEKWEELTPEEKSEAFDVLADLSEVRREAQLLIIEIEEKNLPIEEAKKRLEELEKRAEEALKRAEEKIKRIK
B23: traf2_out_17_178_1705 (protein)
chain: SKEEARKKISEATDKMIDLAQEAAERLLEIAEREGSLSPEELAELRRARRLGSARTTLALMRRAIPRSRSAEEVRRLVEEFEKEYRELSKIIAEELKKYE
B24: traf2_out_13_95_1155 (protein)
chain: SKELAEKIMEIADRMLDEALAVLDELLAAAKAAGKLEEEVARARHLAEHHSINEAIALLRELAKAHPEFKEELDAAIARLEALRREAGREVAELIKKEKE
B25: traf2_out_13_95_1102 (protein)
chain: SRELAEEIMKIADEMIDKANEILEELLKIAKEKGVAEEEVKEALYLAEHRSIREAIHKLKELAKEYPELKEEFEEAIEKLEKLIEEAGKKVAELIKEEKE
B26: traf2_out_6_166_2459 (protein)
chain: ESETLKEIREIIKELSKYSTEIIVKAFDEVAKKVDEESARILRQLKSAVEQAEKLGLDVETALTATVLGLITLGVPEETLLKLLKEVLKEAKKIAEEKEK
B27: traf2_out_13_95_1054 (protein)
chain: SAETAEKINEIADEALEEALALLEEARAEVADDPEASAVLDEALRLAETKGISEAIHLLEEARAADPAHAERFAALIERLRAIRREAGRKVAEVLKEAEE
B28: traf2_out_14_166_1277 (protein)
chain: MTPEEIERIRKIVDELEPLTDAAVARARAILDKVRDKLSPEDLARVEALLALAARNIGSSAINALREIAKIYKKAGLDEAAAAMQALADELEEKLKKLNK
B29: traf2_out_6_156_2405 (protein)
chain: MLEEIEEETLKEIEELIKELAAASEEKKIAYISKIAGTFYRGLQRARAAGASVEELEAFGKRVLEKTKELLDEEGLPQDVKDLILSSLNAVFDVALAEAR

Biological target: T1, TRAF2, Q12933
Assay: median log2 fold change of GCK-ALFA target abundance (FLAG IP / Myc IP barcode read proportion) (log2 ratio); each designed protein is fused to an ALFA-tag nanobody in HEK293 cells to bring the named protein to FLAG-tagged glucokinase (GCK); Myc marks an untargeted standard; higher = target protein stabilised (more abundant)
Conditions: target protein: 3xFLAG-MCP-GCK-ALFA reporter; HEK293 landing pad (RPLP)
How it was run: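 HEK293 landing-pad cells received a recombined binder library fused to the ALFA nanobody and were induced with 2 μg mL^−1 doxycycline, then transfected with a plasmid encoding a FLAG-tagged target and a Myc-tagged standard. Lysates were collected after 48 h for anti-FLAG and anti-Myc immunoprecipitation, and the circular RNA barcodes were reverse transcribed, amplified and sequenced. Target abundance for each binder is the median log2 ratio of FLAG to Myc barcode read proportions. Barcodes had to reach a proportion of at least 10^−7 in both replicates, each binder needed at least 3 barcodes per replicate, a pseudocount of 10^−6 was applied, and the two replicates were pooled.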

For B1, which “median log2 fold change” value is on record?
The value was 0.0488.

How did the “median log2 fold change” value turn out when B2 was run?
The value was -1.49.

For B3, which “median log2 fold change” value is on record?
Its value is 0.0543.

Which “median log2 fold change” value does the source give for B4 here?
Its value is -1.45.

With B5 as the binder, how does the “median log2 fold change” value read?
The value was 0.444.

For B6, which “median log2 fold change” value is on record?
The value was 0.217.

For B7, which “median log2 fold change” value is on record?
The value was -1.09.

Which “median log2 fold change” value does the source give for B8 here?
The value was 0.112.

For B9, which “median log2 fold change” value is on record?
The value was -0.177.

For B10, which “median log2 fold change” value is on record?
The value was -0.184.

For B11, which “median log2 fold change” value is on record?
Its value is -0.0213.

B12 was tested. Which “median log2 fold change” value did it give?
The value was -0.558.

Which “median log2 fold change” value does the source give for B13 here?
The value was 0.22.

For B14, which “median log2 fold change” value is on record?
Its value is -1.17.

How did the “median log2 fold change” value turn out when B15 was run?
The value was 0.0409.

For B16, which “median log2 fold change” value is on record?
The value was -0.192.

For B17, which “median log2 fold change” value is on record?
The value was -0.0113.

For B18, which “median log2 fold change” value is on record?
The value was 0.155.

For B19, which “median log2 fold change” value is on record?
Its value is 0.235.

How did the “median log2 fold change” value turn out when B20 was run?
Its value is 0.257.

For B21, which “median log2 fold change” value is on record?
Its value is 0.163.

B22 was tested. Which “median log2 fold change” value did it give?
Its value is 0.101.

With B23 as the binder, how does the “median log2 fold change” value read?
The value was -0.521.

B24 was tested. Which “median log2 fold change” value did it give?
Its value is -0.372.

B25 was tested. Which “median log2 fold change” value did it give?
Its value is -0.486.

B26 was tested. Which “median log2 fold change” value did it give?
Its value is 0.077.

Which “median log2 fold change” value does the source give for B27 here?
Its value is 0.213.

Which “median log2 fold change” value does the source give for B28 here?
Its value is 0.354.

For B29, which “median log2 fold change” value is on record?
The value was 0.151.
